Screening results (PubChem BioAssay)
Shown are actives, neighbours in structure and some others; about 7.3% of the full set was active somewhere.
FLuc modulator – firefly luciferase modulation, counter-screen for miR-21 project; purified FLuc, Km substrates, luminescence inhibition; 360,000 tested, 6.9% active; P08659; Potency, µM (top dose mostly 57.5 µM), for the others: at the top dose activity change, negative = inhibition, actives largely listed as inhibitors;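 further: plate controls were vehicle for no effect and reference inhibitor for full effect; nearly all actives have a fitted effect of over 55% in size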
Target sequence (P08659 whole entry, looked up): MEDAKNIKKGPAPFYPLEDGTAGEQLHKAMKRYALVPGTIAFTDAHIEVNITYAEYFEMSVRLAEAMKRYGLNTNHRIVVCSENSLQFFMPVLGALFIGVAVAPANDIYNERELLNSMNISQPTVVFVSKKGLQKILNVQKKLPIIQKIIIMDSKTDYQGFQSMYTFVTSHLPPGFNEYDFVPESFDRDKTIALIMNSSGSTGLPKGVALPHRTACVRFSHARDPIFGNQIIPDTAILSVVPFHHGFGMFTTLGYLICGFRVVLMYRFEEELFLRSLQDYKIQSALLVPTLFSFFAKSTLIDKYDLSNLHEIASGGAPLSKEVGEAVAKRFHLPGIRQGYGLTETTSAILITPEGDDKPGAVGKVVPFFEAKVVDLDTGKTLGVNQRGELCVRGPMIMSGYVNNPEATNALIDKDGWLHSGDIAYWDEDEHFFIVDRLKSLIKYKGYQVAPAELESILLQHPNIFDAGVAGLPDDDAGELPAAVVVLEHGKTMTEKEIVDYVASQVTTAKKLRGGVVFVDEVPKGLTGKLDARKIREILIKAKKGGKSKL
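Purified P. pyralis luciferase, 10 nM final, with Km-level 10 uM D-luciferin and 10 uM ATP in 50 mM Tris acetate pH 7.5, 10 mM Mg acetate, 0.01% Tween-20, 0.05% BSA; 6-point qHTS titration about 60 µM downward; luminescence read.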
SMN2 splice up – SMN2 splice variant enhancement; Potency, µM (titrated, usually from 46.1 µM), for the others: top-dose activity change, positive = activation, most hits filed as activators; AID 1458; 210,000 tested, 2.8% active; HEK293 SMN2-luciferase splicing reporter, luminescence, 30-36 h; further: % of control where 0% means no effect; nearly all actives have a fitted effect of over 55% in size
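qHTS luciferase splicing reporter: luminescence rises when SMN2 exon 7 is included in transfected HEK293 cells. Compound exposure lasted 30-36 h at 37C, with 4.5 mM final sodium butyrate as control, followed by a ONE-Glo read.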
uPA surface inh – blocks generation of uPA at the cell surface; Potency, µM (titrated, usually from 38.3 µM), for the others: at the highest dose activity change, negative = inhibition, actives largely listed as inhibitors; 330,000 tested, 0.31% active; cell surface uPA generation assay, qHTS; active means well fitted inhibition curve with a large enough effect; inconclusive means small, poorly fitted or top-dose-only effect; inactive means no such curve, though single readings can be large or run the other way; tested in mouse RAW 264.7 cells; further: on the % scale 0 is the no-effect control and ±100 the full control effect; nearly all actives have a fitted effect of over 55% in size
Rab9 prom act – activates the Rab9 promoter; AID 485297; Huh7 Rab9 promoter-luciferase reporter, luminescence, 24 h; 320,000 tested, 2.8% active; Potency, µM (titrated, usually from 9.22 µM), without a hit: at the top dose activation, negative = inhibition, actives largely listed as activators; further: % of control where 0% means no effect; nearly all actives have a fitted effect of over 60% in size
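Luminescence read-out: Huh7 cells stably expressing Rab9-luciferase, treated 24 h with compound at 37 °C, then lysed with luciferase reagent for 10 min at ambient before reading.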
ELG1 genotox – genotoxicity induction in ELG1-luciferase HEK293T cells. HEK293T ELG1-luciferase reporter, luminescence, 16 h. Potency, µM (highest dose often 46 µM), without a hit: at the highest dose activity change, positive = activation, hits mostly activators. 330,000 tested, 1.3% active; further: % of control where 0% means no effect; nearly all actives have a fitted effect of over 60% in size
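Step 1: seed 2,000 HEK293T ELG1-luciferase cells per well. Step 2: add compound or DMSO, incubate 16 hr at 37 °C. Step 3: ONE-Glo, 30 min at room temperature, read luminescence.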
NPC1 promoter act – activates the NPC1 promoter; AID 485313; Huh7 NPC1 promoter luciferase reporter, 24 h; 320,000 tested, 2.4% active; Potency, µM (titrated, usually from 9.22 µM), for inactives: at the highest dose activation, usual class: activators; further: % of control where 0% means no effect; nearly all actives have a fitted effect of over 60% in size
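Stably transfected Huh7 (NPC1 promoter→luciferase), 1500 cells/well in Opti-MEM + 10% FBS, 2 h settle, then compound 24 h at 37 °C. Luminescence after 10 min with Amplite reagent.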
Starred values were filed as active, the others as inactive; [ ] = remark or other dose. Unless noted, the call rests on the fitted dose curve; in most records, active means well fitted curve in the direction sought with a large enough effect; inconclusive means small, poorly fitted or top-dose-only effect, or another doubt; inactive means no such curve, though single readings can be large; an effect the other way counts as inactive or inconclusive. Potency means the concentration at half of the fitted maximal effect.

What do the screens show for `CCOC(=O)c1ccc(N2CCN(c3cccc(Cl)c3)CC2)c(NC(=O)Nc2ccc(Cl)cc2)c1`?
FLuc modulator: 1%

What do the screens show for `CC(=O)Cc1nsc(Nc2cccc(C)c2)n1`?
FLuc modulator: -11%; SMN2 splice up: 9%; uPA surface inh: 7%; Rab9 prom act: 18%; ELG1 genotox: 15%; NPC1 promoter act: 19%

Results for Oc1cccc2ccc(SSc3ccc4cccc(O)c4n3)nc12 ?
SMN2 splice up: -10%[9.22 µM]

How did COc1ccc(NC(=O)c2cccc(F)c2)cc1Cl do in these assays?
FLuc modulator: 13µM*; SMN2 splice up: inconclusive; uPA surface inh: -6%; Rab9 prom act: inconclusive; ELG1 genotox: 9.2µM*; NPC1 promoter act: 3.5µM*

What do the screens show for `CCC(=O)N/N=C/c1ccc(-c2ccc(Cl)cc2)o1`?
FLuc modulator: 15µM*; uPA surface inh: -4%; Rab9 prom act: 30%; ELG1 genotox: 18%; NPC1 promoter act: 0%

How did C/C(=N\NC(=O)c1ccc(CN2CCOCC2)cc1)c1cccc([N+](=O)[O-])c1 do in these assays?
FLuc modulator: 0%; SMN2 splice up: -24%; uPA surface inh: 4%; Rab9 prom act: -9%; ELG1 genotox: -3%; NPC1 promoter act: 3%

Results for Oc1ccc(Nc2nc(-c3ccc(Cl)cc3)nc3ccccc23)cc1 ?
FLuc modulator: inconclusive; SMN2 splice up: 22%

What do the screens show for `C/C(=N\Nc1nc(C)cc(-c2ccccc2)n1)c1cccc(N)c1`?
FLuc modulator: 3.4µM*; uPA surface inh: 10µM*; Rab9 prom act: 0%; ELG1 genotox: -4%; NPC1 promoter act: 25%

How did O=C(/C=C/c1cccc([N+](=O)[O-])c1)Nc1cccc(NC(=O)c2ccco2)c1 do in these assays?
FLuc modulator: 19µM*; SMN2 splice up: -1%; uPA surface inh: -7%; Rab9 prom act: 7%; ELG1 genotox: -5%; NPC1 promoter act: 2%

How did CC(C)c1c(C(=O)N/N=C/c2ccncc2)nnn1-c1nonc1N do in these assays?
FLuc modulator: inconclusive; uPA surface inh: inconclusive; Rab9 prom act: -4%; ELG1 genotox: 0%; NPC1 promoter act: 3%

How did O=C(NCC1CCCC(CNC(=O)N2CCc3ccccc32)C1)N1CCc2ccccc21 (configuration not stated) do in these assays?
FLuc modulator: -13%; SMN2 splice up: -1%; Rab9 prom act: -4%; ELG1 genotox: -2%; NPC1 promoter act: -1%

What do the screens show for `O=C(O)c1ccc(N2CCCCC2)cc1O`?
FLuc modulator: 15µM*; uPA surface inh: -12%; Rab9 prom act: 1%; ELG1 genotox: 6%; NPC1 promoter act: 16%

What do the screens show for `CCCCCc1ccc(-c2cn(CCCOCc3ccccc3)nn2)cc1`?
FLuc modulator: -1%; uPA surface inh: inconclusive; Rab9 prom act: -2%; ELG1 genotox: -1%; NPC1 promoter act: 3%

What do the screens show for `COc1ccccc1NC(=O)c1ccccc1NC(=O)c1ccccc1`?
FLuc modulator: 15µM*; SMN2 splice up: -8%

How did COc1ccc(-c2csc(-n3cccn3)n2)cc1 do in these assays?
FLuc modulator: 3.8µM*; uPA surface inh: -2%; Rab9 prom act: 1.4µM*; ELG1 genotox: inconclusive; NPC1 promoter act: 2.5µM*

How did CCc1c(C)sc(NC(=O)c2noc(C)c2[N+](=O)[O-])c1C#N do in these assays?
FLuc modulator: 11µM*; SMN2 splice up: -25%; uPA surface inh: -7%; Rab9 prom act: 3%; ELG1 genotox: 3%; NPC1 promoter act: -2%

Results for CC1=NN(c2ccccc2)C(=O)/C1=C\c1cn(C)c2ccccc12 ?
FLuc modulator: 9.5µM*; SMN2 splice up: -3%; uPA surface inh: 2%; Rab9 prom act: 2%; ELG1 genotox: 2%; NPC1 promoter act: -17%

Results for C/C(=N\NC(=O)c1ccc(-c2ccccc2)cc1)c1cccc(N)c1 ?
FLuc modulator: inconclusive; uPA surface inh: 1%; Rab9 prom act: 21%; ELG1 genotox: 2%; NPC1 promoter act: 8%

What do the screens show for `COC(=O)C/C=C/[C@@H](C)[C@@H](Cc1ccccc1Br)OC`?
SMN2 splice up: 5%

How did Cc1ccc(C)c(NC(=O)C(CC(C)C)N2Cc3ccccc3C2=O)c1 (configuration not stated) do in these assays?
FLuc modulator: -2%

Results for O=C(COC(=O)c1ccc(F)c(S(=O)(=O)N2CCOCC2)c1)c1ccc(Cl)cc1 ?
FLuc modulator: 8.5µM*; uPA surface inh: -14%; Rab9 prom act: 2%; ELG1 genotox: -1%; NPC1 promoter act: -2%

How did O=C(O)c1ccnc2c(O)cccc12 do in these assays?
FLuc modulator: -3%; Rab9 prom act: inconclusive; NPC1 promoter act: 26%

Results for N#CCc1nc2ccc(S(=O)(=O)N3CCOCC3)cc2s1 ?
FLuc modulator: 6%; uPA surface inh: 2%; Rab9 prom act: 0%; ELG1 genotox: -4%; NPC1 promoter act: -1%

How did CCn1c(=O)n(CC)c2cc(N3CCCCC3)c(NC(=O)Nc3ccccc3C(F)(F)F)cc21 do in these assays?
FLuc modulator: 0%

What do the screens show for `O=C(Nc1nc2cc3c(cc2s1)OCO3)C1CCCCC1`?
FLuc modulator: 4.8µM*; uPA surface inh: -8%; Rab9 prom act: 1.3µM*; ELG1 genotox: inconclusive; NPC1 promoter act: 1.8µM*

Results for N#C/C(=C\Nc1ccc2c(c1)OCCO2)c1nc(-c2ccccc2)cs1 ?
FLuc modulator: 3%; SMN2 splice up: -15%; uPA surface inh: 10%; Rab9 prom act: -12%; ELG1 genotox: inconclusive; NPC1 promoter act: 0%

Results for O=C(Nc1ccccc1C(=O)O)c1cccc(NC(=O)c2ccc(Br)o2)c1 ?
FLuc modulator: 19µM*; SMN2 splice up: 4%; uPA surface inh: -4%; Rab9 prom act: 2%; ELG1 genotox: 1%; NPC1 promoter act: -2%

Results for Nc1ncc(S(=O)(=O)NCc2ccccc2)cn1 ?
FLuc modulator: -8%

Results for COc1ccccc1CNC(=O)c1sc2nc3n(c(=O)c2c1C)CCC3 ?
FLuc modulator: 6%

Results for NC(=O)C(=O)N/N=C1\CCc2ccccc21 ?
FLuc modulator: 11µM*; SMN2 splice up: 13µM*; uPA surface inh: 1%; Rab9 prom act: 21%; ELG1 genotox: inconclusive; NPC1 promoter act: 7%

How did Cc1nc(-c2ccc(NC(=O)C3CCCCC3)cc2)cs1 do in these assays?
FLuc modulator: 2.1µM*; SMN2 splice up: 25µM*; uPA surface inh: -7%; Rab9 prom act: 2.8µM*; ELG1 genotox: 2.3µM*; NPC1 promoter act: 3.2µM*

How did CCC1CCC(C(=O)NC(C(=O)Nc2ccc3c(c2)OCCO3)C(C)C)CC1 (configuration not stated) do in these assays?
FLuc modulator: inconclusive; SMN2 splice up: 11%; uPA surface inh: 3%; Rab9 prom act: 23%; ELG1 genotox: 16µM*; NPC1 promoter act: 15%

Results for Cc1cc(NC(=O)/C=C/c2ccc(Cl)cc2)no1 ?
FLuc modulator: -20%; SMN2 splice up: inconclusive; uPA surface inh: -3%; Rab9 prom act: inconclusive; ELG1 genotox: 9%; NPC1 promoter act: 25%
